Results taken from PubChem BioAssay.
Active and inactive are the calls of the source.

Assays:
[1] = small molecules captured by biotinylated probe aFSTL3 – biochemical, small-molecule microarray, fluorescence 635/667, stem cell growth factor project, primary screen (AID 1064); conditions: higher = more signal;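 further: measures binding of the biotinylated anti-FSTL3 antibody to printed compounds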
[2] = binders from COS7 lysate, DM2A8 probe, primary screen, torsin A project, cell lysate, small-molecule microarray, fluorescence 635/667 (AID 1065); conditions: higher = more signal, COS7 lysate expressing mutant human TOR1A
[3] = small molecules captured by biotinylated probe aFGF2 – biochemical, small-molecule microarray, fluorescence 635/667, stem cell growth factor project, primary screen (AID 1067); conditions: higher = more signal;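 further: measures binding of biotinylated aFGF2 protein to printed compounds on slides; z-score merges feature fluorescence and signal-to-noise across triplicate slides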
[4] = small molecules captured by biotinylated probe aFGF10 – biochemical, small-molecule microarray, fluorescence 635/667, stem cell growth factor project, primary screen (AID 1071); conditions: higher = more signal;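 further: score merges 667 nm spot intensity and signal to noise from triplicate slides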
[5] = target: Neurogenic locus notch homolog protein 2 (Homo sapiens) (UniProt Q04721); assay: small molecules binding Notch2 protein – biochemical, small-molecule microarray, 635 nm fluorescence, stem cell growth factors, primary screen (AID 1073); conditions: higher = more signal
[6] = target: Pro-neuregulin-1, membrane-bound isoform (Homo sapiens) (UniProt Q02297); assay: small molecules binding neuregulin-1 protein – biochemical, small-molecule microarray, fluorescence 635/667, psychiatric disease protein project, primary screen (AID 1075); conditions: NRG1 binding, 635 nm fluorescence, higher = more signal;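 further: score combines 667 nm spot fluorescence with signal to noise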
[7] = tested on: Neuregulin-1 EGF-like domain; assay: small molecules binding NRG1 EGF domain – biochemical, small-molecule microarray, 635 nm fluorescence, primary screen (AID 1081); conditions: higher = more signal;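 further: binding of the protein to compounds printed on small-molecule microarray slides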
[8] = FRG1 expression reporter modulators in myotubes – cell-based, C2C12 myotubes, firefly/Renilla luciferase, luminescence, FRG1 inhibition for FSHD, primary screen (AID 1084); conditions: FRG1 promoter luciferase, higher = more signal, called active from +8 up or from −8 down
[9] = small molecules captured by biotinylated probe aFST – biochemical, small-molecule microarray, fluorescence 635/667, stem cell growth factor project, primary screen (AID 1086); conditions: higher = more signal;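 further: score merges 667 nm fluorescence with signal-to-noise of each printed compound spot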
[10] = binders of probe aHhip on microarray, primary screen, stem cell growth factor project, biochemical, small-molecule microarray, fluorescence 635/667 (AID 1087); conditions: higher = more signal;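 further: score merges spot fluorescence at 667nm with spot signal to noise ratio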
[11] = tested on: PRMT1 (protein arginine N-methyltransferase 1); assay: small molecules binding arginine methyltransferase PRMT1 – biochemical, small-molecule microarray, 635 nm fluorescence, primary screen (AID 1088); conditions: higher = more signal;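 further: binding of Prmt1 protein to compounds spotted on small-molecule microarray slides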
[12] = growth effects on S. cerevisiae YJM789 – YJM789 clinical isolate, OD600, 24 h, basal, primary screen (AID 1089); conditions: higher = more signal, called active from +8 up or from −8 down;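 further: growth of clinical yeast isolate S. cerevisiae YJM 789 seeded 1000 cells per well; test concentration not given here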
[13] = S. pombe growth modifiers, basal conditions – strain 972, OD600, 24 h, no modulator, primary screen (AID 1090);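 further: basal condition with compound alone and no growth modifier present; test concentration not given here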; conditions: S. pombe 972 growth, higher = more signal, called active from +8 up or from −8 down
[14] = budding yeast growth modifiers under rapamycin – strain BY4716, OD600, 96 h, primary screen (AID 1091); further: test concentration not given here; conditions: S. cerevisiae BY4716 + rapamycin, higher = more signal, called active from +8 up or from −8 down
[15] = target: Torsin-1A-interacting protein 2 (Homo sapiens) (UniProt Q8NFQ8); assay: small molecules binding lysate-expressed LULL1 – cell lysate, human LULL1 lysate, 635/667 nm fluorescence, primary screen (AID 1092); conditions: small-molecule microarray, hLULL1 lysate binding, 635 nm fluorescence; higher = more signal;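 further: probe is lysate of COS7 cells overexpressing human LULL1; score merges per-feature 667 nm fluorescence with signal-to-noise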
[16] = optical density change of DRC41 E. coli – strain DRC41, OD650, 24 h, E. coli filamentation project, primary screen (AID 1093);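 further: MC1000 strain lacking acrAB efflux and sulA so SOS filamentation is blocked; test concentration not given here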; conditions: E. coli DRC41 growth, higher = more signal, called active from +8 up or from −8 down
[17] = probe aLefty2 binding to arrayed compounds – biochemical, biotinylated probe, 635/667 nm fluorescence, primary screen (AID 1094); conditions: small-molecule microarray, higher = more signal;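 further: score merges spot fluorescence near 667 nm with spot signal-to-noise ratio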
[18] = tested on: Noggin (protein binding on small-molecule microarray); assay: small molecules binding Noggin protein – biochemical, 635/667 nm fluorescence, primary screen (AID 1095); conditions: 635 nm fluorescence, higher = more signal;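 further: score merges 667 nm feature fluorescence with signal to noise over triplicate slides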
[19] = target: Neurogenic locus notch homolog protein 3 (Homo sapiens) (UniProt Q9UM47); assay: small molecules binding NOTCH3 protein – biochemical, 635/667 nm fluorescence, primary screen (AID 1096); conditions: small-molecule microarray, 635 nm fluorescence, higher = more signal
[20] = probe aEGFR binding to arrayed compounds – biochemical, biotinylated probe, 635/667 nm fluorescence, primary screen (AID 1097); conditions: small-molecule microarray, higher = more signal;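 further: probe is a biotinylated anti-EGFR antibody binding compounds printed on slides; score combines fluorescence near 667 nm and signal to noise of each spot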

Chain of Torsin-1A-interacting protein 2 (Homo sapiens) (Q8NFQ8 whole entry, looked up): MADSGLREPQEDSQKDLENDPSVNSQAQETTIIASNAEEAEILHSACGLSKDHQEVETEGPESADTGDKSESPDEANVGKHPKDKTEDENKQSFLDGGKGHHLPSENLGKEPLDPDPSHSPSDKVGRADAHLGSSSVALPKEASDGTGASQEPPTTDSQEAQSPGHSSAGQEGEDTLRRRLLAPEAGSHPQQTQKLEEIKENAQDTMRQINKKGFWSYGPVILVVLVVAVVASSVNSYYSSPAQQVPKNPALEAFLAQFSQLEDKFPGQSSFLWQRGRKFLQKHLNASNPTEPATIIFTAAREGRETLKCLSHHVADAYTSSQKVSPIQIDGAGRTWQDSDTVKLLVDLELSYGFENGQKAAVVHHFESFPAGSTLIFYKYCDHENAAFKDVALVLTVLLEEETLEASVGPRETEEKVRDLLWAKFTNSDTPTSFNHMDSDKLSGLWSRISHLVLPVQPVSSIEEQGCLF
Chain of Neurogenic locus notch homolog protein 2 (Homo sapiens) (Q04721 whole entry, looked up, canonical isoform): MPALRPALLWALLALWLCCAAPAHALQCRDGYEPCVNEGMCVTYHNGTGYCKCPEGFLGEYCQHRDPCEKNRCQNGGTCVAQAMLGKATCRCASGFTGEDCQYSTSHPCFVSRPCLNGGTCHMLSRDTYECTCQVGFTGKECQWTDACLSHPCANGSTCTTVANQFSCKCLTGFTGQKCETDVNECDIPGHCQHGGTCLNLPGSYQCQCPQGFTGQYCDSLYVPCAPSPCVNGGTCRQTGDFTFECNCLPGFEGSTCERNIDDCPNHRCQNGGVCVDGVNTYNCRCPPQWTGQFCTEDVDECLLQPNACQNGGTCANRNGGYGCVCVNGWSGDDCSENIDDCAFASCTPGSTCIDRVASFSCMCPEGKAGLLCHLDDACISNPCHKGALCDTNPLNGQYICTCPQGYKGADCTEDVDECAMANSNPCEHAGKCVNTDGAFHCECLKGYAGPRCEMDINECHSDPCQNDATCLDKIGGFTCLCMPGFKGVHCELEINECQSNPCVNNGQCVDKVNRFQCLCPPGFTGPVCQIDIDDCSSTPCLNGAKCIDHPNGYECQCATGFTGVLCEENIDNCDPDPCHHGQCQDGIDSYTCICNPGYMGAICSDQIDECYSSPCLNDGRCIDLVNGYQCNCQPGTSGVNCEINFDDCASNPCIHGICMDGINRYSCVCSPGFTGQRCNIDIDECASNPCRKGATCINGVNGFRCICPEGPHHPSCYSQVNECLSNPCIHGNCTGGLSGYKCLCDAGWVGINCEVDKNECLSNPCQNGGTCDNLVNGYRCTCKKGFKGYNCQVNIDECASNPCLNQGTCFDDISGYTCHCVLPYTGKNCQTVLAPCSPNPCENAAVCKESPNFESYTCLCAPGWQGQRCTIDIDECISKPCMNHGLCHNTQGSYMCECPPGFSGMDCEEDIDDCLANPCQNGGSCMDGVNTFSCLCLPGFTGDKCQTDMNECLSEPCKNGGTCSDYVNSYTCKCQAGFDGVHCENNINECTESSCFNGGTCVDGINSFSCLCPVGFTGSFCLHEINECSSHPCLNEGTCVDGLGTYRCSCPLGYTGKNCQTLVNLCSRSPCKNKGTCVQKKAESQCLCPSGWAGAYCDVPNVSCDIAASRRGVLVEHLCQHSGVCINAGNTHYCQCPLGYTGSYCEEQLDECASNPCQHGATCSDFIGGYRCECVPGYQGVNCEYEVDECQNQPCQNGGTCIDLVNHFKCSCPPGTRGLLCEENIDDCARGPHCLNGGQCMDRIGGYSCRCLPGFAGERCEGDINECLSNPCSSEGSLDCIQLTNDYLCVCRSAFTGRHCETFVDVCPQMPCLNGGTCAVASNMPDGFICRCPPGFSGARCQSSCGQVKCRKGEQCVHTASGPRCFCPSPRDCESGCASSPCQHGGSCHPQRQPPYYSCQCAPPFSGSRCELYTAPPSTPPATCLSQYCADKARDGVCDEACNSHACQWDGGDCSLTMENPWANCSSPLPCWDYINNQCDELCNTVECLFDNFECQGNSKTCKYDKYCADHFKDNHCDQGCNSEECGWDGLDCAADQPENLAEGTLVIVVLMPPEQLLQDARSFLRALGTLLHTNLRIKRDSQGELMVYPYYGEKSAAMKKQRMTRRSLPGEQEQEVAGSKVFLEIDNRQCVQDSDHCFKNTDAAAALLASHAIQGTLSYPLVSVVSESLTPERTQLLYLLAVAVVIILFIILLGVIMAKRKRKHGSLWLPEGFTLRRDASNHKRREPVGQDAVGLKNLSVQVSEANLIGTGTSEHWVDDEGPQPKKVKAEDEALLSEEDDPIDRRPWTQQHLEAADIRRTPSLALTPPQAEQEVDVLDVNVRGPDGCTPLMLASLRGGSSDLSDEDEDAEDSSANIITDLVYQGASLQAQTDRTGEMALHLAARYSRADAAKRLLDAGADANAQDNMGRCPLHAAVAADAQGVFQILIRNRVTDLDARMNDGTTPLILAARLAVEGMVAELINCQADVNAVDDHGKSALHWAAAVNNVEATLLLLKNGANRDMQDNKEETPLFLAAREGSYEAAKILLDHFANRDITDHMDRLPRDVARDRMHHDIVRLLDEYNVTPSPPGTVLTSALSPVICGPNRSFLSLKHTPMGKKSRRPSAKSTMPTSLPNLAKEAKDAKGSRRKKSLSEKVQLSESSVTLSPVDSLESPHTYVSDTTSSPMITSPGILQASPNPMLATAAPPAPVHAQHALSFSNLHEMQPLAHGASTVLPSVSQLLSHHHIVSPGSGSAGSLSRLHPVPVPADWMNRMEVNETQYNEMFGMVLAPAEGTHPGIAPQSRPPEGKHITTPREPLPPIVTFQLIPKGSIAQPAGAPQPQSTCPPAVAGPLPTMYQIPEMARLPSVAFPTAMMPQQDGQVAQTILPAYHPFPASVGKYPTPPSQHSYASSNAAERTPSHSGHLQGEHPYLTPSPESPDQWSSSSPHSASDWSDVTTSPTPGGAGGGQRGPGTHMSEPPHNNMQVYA
Chain of Pro-neuregulin-1, membrane-bound isoform (Homo sapiens) (Q02297 whole entry, looked up, the tested form may be a part, canonical isoform): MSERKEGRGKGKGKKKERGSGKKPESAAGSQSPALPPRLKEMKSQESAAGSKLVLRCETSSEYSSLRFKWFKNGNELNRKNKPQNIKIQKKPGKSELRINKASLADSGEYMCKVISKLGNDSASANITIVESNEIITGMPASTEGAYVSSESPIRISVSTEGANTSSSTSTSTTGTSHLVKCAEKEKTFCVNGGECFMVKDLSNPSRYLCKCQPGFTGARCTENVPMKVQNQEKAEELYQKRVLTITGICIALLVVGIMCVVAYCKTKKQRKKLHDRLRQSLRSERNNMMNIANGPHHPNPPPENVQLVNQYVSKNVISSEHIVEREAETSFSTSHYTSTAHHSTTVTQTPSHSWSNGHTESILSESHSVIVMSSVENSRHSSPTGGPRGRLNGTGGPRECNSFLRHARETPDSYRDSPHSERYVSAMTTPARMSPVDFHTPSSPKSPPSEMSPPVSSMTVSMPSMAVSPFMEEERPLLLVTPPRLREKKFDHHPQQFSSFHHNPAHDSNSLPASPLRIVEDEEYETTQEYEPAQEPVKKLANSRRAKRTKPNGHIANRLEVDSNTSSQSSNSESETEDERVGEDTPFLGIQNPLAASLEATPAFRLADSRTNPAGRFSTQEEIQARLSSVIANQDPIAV

## CC[C@@H]1C=C(C(=O)O)[C@H](c2ccco2)N1S(=O)(=O)c1ccc(C)cc1
[1]
  composite z-score: 0.001
[2]
  composite z-score: 0.0518
[3]
  composite z-score: -0.0141
[4]
  composite z-score: -0.214
[5]
  composite z-score: -0.974
[6]
  composite z-score: 0.179
[7]
  composite z-score: 0.504
[8]
  z-score: 0.0623 (inactive)
[9]
  composite z-score: 0.545
[10]
  composite z-score: -0.0391
[11]
  composite z-score: 0.475
[12]
  z-score: 0.316 (inactive)
[13]
  z-score: 0.535 (inactive)
[14]
  z-score: -0.407 (inactive)
[15]
  composite z-score: 0.0172
[16]
  z-score: 0.0597 (inactive)
[17]
  composite z-score: -0.0644
[18]
  composite z-score: 0.237
[19]
  composite z-score: -0.14
[20]
  composite z-score: -0.171

## [N-]=[N+]=NCc1ccccc1[C@H]1OC(c2ccc(OCCCO)cc2)=N[C@@]1(Cc1ccccc1)C(=O)NCc1ccccc1
[1]
  composite z-score: -0.0101
[2]
  composite z-score: 0.742
[3]
  composite z-score: -0.0184
[4]
  composite z-score: 1.27
[5]
  composite z-score: 1.24
[6]
  composite z-score: 2.05
[7]
  composite z-score: 0.921
[8]
  z-score: -1.5 (inactive)
[9]
  composite z-score: 0.513
[10]
  composite z-score: -0.331
[11]
  composite z-score: 1.48
[12]
  z-score: -1.9 (inactive)
[13]
  z-score: -0.0354 (inactive)
[14]
  z-score: 6.58 (inactive)
[15]
  composite z-score: 2.86
[16]
  z-score: 0.84 (inactive)
[17]
  composite z-score: 0.151
[18]
  composite z-score: 0.177
[19]
  composite z-score: 1.12
[20]
  composite z-score: 0.411

## CN(C)CCCNC(=O)[C@@]1(C)c2ccccc2C(=O)N(Cc2cc(F)cc(C(F)(F)F)c2)[C@H]1c1ccc(CO)cc1
[1]
  composite z-score: -0.0117
[2]
  composite z-score: -0.224
[3]
  composite z-score: -0.144
[4]
  composite z-score: -0.681
[5]
  composite z-score: -1.23
[6]
  composite z-score: 1.05
[7]
  composite z-score: -0.164
[8]
  z-score: -0.712 (inactive)
[9]
  composite z-score: -0.641
[10]
  composite z-score: -0.132
[11]
  composite z-score: 0.936
[12]
  z-score: -1.46 (inactive)
[13]
  z-score: -2.05 (inactive)
[14]
  z-score: -2.02 (inactive)
[15]
  composite z-score: 3.12
[16]
  z-score: 0.0544 (inactive)
[17]
  composite z-score: -0.203
[18]
  composite z-score: -0.986
[19]
  composite z-score: -0.604
[20]
  composite z-score: -0.237

## CCOC(=O)C[C@H]1[C@H](OC(=O)Cc2ccc3c(c2)OCO3)[C@@H](NC(=O)c2ccc3ccccc3c2)c2cc(OCCCO)ccc2N1C(=O)c1ccccc1
[1]
  composite z-score: -0.397
[2]
  composite z-score: 0.0993
[3]
  composite z-score: -0.14
[4]
  composite z-score: 0.284
[5]
  composite z-score: 0.642
[6]
  composite z-score: 0.376
[7]
  composite z-score: 1.13
[8]
  z-score: 0.12 (inactive)
[9]
  composite z-score: 0.254
[10]
  composite z-score: 0.0373
[11]
  composite z-score: 0.745
[12]
  z-score: -0.0607 (inactive)
[13]
  z-score: 0.175 (inactive)
[14]
  z-score: 0.954 (inactive)
[15]
  composite z-score: 1.69
[16]
  z-score: 1.35 (inactive)
[17]
  composite z-score: -0.0961
[18]
  composite z-score: 0.329
[19]
  composite z-score: 0.742
[20]
  composite z-score: -0.0225
